# Laboratory results from ChEMBL document CHEMBL1961873, “Compounds: GSK PKIS; Assays: Nanosyn kinase panel” (2012).
# Key:
# [1] = target: T1, Mitogen-activated protein kinase 12 (Homo sapiens) (UniProt P53778); details: at 1 µM;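 further: values are averaged p38gamma kinase inhibition readings, compounds tested at 1 µM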
# T1 sequence (whole entry): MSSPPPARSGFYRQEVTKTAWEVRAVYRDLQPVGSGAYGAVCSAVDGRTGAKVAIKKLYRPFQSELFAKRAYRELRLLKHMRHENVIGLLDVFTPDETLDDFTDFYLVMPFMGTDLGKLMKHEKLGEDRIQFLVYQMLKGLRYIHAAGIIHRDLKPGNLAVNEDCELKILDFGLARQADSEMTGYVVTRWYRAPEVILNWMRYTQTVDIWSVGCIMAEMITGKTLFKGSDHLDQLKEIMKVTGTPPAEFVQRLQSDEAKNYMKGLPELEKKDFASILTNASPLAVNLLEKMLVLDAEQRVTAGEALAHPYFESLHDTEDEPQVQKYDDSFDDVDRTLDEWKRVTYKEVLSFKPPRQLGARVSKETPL
# [2] = target: SRSF protein kinase 1 (Homo sapiens) (UniProt Q96SB4); details: at 0.1 µM
# [3] = target: SRSF protein kinase 1 (Homo sapiens) (UniProt Q96SB4); details: at 1 µM
# [4] = target: Phosphatidylinositol 4,5-bisphosphate 3-kinase catalytic subunit alpha isoform (Homo sapiens) (UniProt P42336); details: at 0.1 µM
# [5] = target: Phosphatidylinositol 4,5-bisphosphate 3-kinase catalytic subunit alpha isoform (Homo sapiens) (UniProt P42336); details: at 1 µM
# [6] = target: T2, Phosphatidylinositol 4,5-bisphosphate 3-kinase catalytic subunit delta isoform (Homo sapiens) (UniProt O00329); details: at 0.1 µM
# T2 sequence (whole entry): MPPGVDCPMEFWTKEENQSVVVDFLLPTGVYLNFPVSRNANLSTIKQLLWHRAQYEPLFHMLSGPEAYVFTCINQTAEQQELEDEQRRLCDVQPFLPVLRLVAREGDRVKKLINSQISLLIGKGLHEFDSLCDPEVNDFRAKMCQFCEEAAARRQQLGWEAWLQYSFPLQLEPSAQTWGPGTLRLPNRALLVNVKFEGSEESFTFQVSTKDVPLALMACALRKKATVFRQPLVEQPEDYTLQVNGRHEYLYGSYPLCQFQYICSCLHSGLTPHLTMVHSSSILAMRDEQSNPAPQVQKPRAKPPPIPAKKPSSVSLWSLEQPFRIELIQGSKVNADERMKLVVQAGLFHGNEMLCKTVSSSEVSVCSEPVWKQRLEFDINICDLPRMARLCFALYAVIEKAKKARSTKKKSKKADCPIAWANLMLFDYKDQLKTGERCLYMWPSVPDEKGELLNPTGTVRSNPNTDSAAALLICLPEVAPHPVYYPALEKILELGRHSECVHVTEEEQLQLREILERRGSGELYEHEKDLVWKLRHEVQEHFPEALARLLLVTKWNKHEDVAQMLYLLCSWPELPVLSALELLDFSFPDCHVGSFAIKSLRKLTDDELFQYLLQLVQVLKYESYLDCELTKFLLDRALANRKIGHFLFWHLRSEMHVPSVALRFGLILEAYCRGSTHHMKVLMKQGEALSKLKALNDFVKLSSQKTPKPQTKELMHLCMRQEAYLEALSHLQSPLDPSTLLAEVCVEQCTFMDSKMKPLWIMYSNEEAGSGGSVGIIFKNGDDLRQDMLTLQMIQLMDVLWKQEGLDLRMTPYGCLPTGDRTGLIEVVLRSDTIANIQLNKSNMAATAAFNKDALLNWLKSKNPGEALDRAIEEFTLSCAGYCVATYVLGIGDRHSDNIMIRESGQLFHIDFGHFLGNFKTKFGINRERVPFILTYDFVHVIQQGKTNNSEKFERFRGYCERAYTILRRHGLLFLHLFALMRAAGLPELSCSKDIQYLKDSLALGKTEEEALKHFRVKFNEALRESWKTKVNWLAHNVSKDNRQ
# [7] = target: T2, Phosphatidylinositol 4,5-bisphosphate 3-kinase catalytic subunit delta isoform (Homo sapiens); details: at 1 µM
# [8] = target: Phosphatidylinositol 4-kinase beta (Homo sapiens) (UniProt Q9UBF8); details: at 0.1 µM
# [9] = target: Phosphatidylinositol 4-kinase beta (Homo sapiens) (UniProt Q9UBF8); details: at 1 µM
# [10] = target: Sphingosine kinase 1 (Homo sapiens) (UniProt Q9NYA1); details: at 0.1 µM
# [11] = target: Sphingosine kinase 1 (Homo sapiens) (UniProt Q9NYA1); details: at 1 µM
# [12] = target: T3, Sphingosine kinase 2 (Homo sapiens) (UniProt Q9NRA0); details: at 0.1 µM
# T3 sequence (whole entry): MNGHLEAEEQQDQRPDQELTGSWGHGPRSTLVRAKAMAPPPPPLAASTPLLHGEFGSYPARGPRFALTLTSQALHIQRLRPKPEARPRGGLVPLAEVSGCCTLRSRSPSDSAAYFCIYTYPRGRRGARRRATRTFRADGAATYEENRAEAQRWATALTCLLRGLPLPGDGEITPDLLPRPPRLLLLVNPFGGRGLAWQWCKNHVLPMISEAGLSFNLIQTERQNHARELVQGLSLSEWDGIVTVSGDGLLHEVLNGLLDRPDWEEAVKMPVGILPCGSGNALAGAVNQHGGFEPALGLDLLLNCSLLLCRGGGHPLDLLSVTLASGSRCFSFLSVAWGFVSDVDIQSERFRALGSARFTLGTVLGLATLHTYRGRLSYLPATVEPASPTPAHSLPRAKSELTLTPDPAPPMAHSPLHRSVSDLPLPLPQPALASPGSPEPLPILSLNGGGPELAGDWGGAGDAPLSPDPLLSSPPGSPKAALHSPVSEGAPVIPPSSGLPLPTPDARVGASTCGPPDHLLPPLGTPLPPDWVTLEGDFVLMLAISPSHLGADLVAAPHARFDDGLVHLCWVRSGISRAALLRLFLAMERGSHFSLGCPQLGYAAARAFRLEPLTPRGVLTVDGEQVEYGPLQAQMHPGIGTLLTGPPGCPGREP
# [13] = target: T3, Sphingosine kinase 2 (Homo sapiens); details: at 1 µM
# [14] = target: Casein kinase II subunit alpha (Homo sapiens) (UniProt P68400); details: at 0.1 µM
# [15] = target: Casein kinase II subunit alpha (Homo sapiens) (UniProt P68400); details: at 1 µM
# [16] = target: T4, Inhibitor of nuclear factor kappa-B kinase subunit alpha (Homo sapiens) (UniProt O15111); details: at 0.1 µM
# T4 sequence (whole entry): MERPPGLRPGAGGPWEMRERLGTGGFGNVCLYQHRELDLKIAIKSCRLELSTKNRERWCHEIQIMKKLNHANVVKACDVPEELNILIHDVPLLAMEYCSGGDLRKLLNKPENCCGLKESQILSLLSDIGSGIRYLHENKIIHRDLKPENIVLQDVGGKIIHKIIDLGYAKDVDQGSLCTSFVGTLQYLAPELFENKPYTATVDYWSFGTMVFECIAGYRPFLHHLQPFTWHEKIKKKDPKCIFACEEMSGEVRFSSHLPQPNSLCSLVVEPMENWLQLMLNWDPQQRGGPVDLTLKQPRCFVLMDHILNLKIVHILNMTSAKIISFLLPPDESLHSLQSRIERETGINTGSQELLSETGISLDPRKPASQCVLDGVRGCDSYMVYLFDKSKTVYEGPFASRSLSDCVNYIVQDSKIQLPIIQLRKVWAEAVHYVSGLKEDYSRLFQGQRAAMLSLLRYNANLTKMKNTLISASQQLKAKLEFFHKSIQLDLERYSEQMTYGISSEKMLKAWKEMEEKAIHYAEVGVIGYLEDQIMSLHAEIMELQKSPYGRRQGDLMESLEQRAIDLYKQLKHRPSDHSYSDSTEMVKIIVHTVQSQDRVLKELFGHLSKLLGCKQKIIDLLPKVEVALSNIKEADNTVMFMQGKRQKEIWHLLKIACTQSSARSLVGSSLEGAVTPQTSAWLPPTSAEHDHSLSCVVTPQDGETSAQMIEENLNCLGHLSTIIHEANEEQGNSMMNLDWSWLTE
# [17] = target: T4, Inhibitor of nuclear factor kappa-B kinase subunit alpha (Homo sapiens); details: at 1 µM
# [18] = target: T5, Inhibitor of nuclear factor kappa-B kinase subunit beta (Homo sapiens) (UniProt O14920); details: at 0.1 µM
# T5 sequence (whole entry): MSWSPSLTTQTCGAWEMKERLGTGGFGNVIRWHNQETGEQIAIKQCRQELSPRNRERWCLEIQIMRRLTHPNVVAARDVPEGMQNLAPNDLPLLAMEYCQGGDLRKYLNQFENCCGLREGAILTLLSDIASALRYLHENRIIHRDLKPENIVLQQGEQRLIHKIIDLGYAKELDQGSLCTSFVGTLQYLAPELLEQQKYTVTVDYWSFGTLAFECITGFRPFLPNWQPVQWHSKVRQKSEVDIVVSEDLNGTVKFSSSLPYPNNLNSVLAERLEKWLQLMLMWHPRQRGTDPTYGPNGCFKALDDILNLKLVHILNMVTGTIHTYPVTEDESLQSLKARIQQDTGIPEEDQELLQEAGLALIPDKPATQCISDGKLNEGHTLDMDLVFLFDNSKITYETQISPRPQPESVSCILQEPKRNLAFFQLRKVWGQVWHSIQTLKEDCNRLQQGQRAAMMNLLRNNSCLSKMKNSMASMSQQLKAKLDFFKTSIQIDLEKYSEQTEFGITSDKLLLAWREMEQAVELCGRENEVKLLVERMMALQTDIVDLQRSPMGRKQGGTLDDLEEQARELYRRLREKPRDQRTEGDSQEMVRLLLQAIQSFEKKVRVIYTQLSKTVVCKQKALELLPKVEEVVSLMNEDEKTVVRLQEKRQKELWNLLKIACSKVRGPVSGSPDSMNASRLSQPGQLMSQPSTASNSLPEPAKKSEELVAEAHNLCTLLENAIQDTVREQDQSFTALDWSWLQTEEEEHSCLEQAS
# [19] = target: T5, Inhibitor of nuclear factor kappa-B kinase subunit beta (Homo sapiens); details: at 1 µM
# [20] = target: T6, Inhibitor of nuclear factor kappa-B kinase subunit epsilon (Homo sapiens) (UniProt Q14164); details: at 0.1 µM;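 further: mean inhibition of IKKε reported, from the GSK PKIS dataset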
# T6 sequence (whole entry): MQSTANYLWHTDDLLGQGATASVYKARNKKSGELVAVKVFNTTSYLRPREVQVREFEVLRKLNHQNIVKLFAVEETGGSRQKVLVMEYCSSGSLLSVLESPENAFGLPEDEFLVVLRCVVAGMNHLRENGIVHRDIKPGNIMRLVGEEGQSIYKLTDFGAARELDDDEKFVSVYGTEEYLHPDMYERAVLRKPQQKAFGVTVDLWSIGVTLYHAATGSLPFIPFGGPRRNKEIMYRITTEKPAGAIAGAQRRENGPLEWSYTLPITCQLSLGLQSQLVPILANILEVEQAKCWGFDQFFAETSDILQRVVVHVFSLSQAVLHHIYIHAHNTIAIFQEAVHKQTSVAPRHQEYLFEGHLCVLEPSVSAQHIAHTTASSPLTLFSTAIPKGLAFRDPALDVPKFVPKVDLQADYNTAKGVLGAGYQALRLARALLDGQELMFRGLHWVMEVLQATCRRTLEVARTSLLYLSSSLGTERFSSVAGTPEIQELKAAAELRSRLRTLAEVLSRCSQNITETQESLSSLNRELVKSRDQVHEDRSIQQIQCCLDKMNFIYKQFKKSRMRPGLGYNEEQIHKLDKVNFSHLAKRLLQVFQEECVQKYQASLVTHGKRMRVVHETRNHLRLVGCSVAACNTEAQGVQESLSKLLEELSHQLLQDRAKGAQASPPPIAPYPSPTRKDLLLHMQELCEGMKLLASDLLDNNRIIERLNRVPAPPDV
# Sequence of Phosphatidylinositol 4-kinase beta (Homo sapiens) (Q9UBF8 2-816 limits assumed): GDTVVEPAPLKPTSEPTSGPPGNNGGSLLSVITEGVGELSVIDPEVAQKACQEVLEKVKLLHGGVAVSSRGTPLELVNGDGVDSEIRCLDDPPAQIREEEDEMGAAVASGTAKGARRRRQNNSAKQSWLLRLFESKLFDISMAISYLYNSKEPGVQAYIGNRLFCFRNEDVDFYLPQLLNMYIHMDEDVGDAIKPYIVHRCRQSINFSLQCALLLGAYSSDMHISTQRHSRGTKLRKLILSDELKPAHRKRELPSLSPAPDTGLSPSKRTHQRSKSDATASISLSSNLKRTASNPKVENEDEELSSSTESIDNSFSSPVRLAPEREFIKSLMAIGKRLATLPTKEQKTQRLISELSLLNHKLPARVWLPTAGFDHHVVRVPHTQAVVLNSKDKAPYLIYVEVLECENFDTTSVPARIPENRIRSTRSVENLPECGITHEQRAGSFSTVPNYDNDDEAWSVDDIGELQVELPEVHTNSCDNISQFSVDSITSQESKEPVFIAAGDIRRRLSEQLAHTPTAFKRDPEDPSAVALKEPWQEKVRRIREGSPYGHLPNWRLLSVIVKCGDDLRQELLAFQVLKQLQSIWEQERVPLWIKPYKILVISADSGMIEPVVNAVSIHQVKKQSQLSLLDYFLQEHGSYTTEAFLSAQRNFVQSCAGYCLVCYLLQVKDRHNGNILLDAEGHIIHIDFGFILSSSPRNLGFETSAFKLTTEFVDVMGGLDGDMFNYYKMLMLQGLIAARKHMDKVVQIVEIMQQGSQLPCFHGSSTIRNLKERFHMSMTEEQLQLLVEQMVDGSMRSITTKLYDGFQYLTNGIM
# Sequence of Phosphatidylinositol 4,5-bisphosphate 3-kinase catalytic subunit alpha isoform (Homo sapiens) (P42336 whole entry, canonical isoform): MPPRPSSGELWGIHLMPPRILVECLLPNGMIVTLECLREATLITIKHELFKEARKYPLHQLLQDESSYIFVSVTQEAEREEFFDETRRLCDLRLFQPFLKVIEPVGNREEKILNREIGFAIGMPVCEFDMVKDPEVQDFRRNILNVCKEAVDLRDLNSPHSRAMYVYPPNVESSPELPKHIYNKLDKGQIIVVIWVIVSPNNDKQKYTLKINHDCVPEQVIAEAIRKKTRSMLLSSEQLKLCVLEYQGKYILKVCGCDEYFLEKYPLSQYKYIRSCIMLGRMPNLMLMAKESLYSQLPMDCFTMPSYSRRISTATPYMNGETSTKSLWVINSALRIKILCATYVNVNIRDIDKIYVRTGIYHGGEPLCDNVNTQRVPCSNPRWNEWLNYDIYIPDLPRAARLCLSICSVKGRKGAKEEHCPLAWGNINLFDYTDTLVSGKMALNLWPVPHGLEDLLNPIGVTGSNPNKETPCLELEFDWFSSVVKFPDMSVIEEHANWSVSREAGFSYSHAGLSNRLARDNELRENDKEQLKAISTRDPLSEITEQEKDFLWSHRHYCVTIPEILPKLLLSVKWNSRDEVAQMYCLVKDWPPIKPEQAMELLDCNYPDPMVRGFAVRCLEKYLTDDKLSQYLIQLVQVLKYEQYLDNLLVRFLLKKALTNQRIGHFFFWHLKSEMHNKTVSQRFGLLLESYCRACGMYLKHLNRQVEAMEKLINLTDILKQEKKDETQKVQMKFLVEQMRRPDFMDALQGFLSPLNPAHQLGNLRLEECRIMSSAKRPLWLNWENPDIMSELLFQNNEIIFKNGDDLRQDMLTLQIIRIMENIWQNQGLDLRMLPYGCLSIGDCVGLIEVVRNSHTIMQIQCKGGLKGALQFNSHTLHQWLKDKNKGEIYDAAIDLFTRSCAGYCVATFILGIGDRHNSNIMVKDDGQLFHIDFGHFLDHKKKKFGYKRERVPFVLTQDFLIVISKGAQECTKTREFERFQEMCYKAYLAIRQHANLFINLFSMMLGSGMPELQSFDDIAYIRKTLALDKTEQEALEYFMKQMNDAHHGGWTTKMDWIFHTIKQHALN
# Sequence of Sphingosine kinase 1 (Homo sapiens) (Q9NYA1 whole entry): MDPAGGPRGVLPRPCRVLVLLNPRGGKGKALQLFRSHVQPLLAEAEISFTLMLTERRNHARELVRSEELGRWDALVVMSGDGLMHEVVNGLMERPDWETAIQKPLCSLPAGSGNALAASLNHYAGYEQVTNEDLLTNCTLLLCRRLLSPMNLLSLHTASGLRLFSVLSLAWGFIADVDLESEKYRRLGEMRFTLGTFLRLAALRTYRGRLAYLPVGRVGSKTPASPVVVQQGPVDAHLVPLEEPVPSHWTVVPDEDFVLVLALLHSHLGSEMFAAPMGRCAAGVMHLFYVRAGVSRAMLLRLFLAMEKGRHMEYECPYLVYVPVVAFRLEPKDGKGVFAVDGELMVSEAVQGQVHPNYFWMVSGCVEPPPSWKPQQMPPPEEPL
# Sequence of SRSF protein kinase 1 (Homo sapiens) (Q96SB4 whole entry, canonical isoform): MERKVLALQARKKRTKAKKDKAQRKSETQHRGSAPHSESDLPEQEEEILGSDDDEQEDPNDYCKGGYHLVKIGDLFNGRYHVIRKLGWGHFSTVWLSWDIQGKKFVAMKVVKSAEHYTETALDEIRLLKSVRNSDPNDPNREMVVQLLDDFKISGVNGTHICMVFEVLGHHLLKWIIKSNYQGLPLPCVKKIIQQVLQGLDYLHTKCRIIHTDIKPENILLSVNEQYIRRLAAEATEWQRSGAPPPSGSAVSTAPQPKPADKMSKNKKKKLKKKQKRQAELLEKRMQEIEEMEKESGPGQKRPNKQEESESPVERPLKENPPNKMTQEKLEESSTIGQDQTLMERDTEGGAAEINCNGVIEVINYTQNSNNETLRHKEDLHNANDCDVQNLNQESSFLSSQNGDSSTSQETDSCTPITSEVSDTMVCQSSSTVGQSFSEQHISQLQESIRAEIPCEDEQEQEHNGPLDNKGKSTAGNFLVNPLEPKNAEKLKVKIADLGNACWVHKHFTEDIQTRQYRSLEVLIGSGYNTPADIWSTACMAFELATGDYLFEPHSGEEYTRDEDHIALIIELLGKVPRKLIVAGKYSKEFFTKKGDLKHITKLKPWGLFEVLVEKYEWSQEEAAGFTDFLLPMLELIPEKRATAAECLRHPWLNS
# Sequence of Casein kinase II subunit alpha (Homo sapiens) (P68400 whole entry, looked up): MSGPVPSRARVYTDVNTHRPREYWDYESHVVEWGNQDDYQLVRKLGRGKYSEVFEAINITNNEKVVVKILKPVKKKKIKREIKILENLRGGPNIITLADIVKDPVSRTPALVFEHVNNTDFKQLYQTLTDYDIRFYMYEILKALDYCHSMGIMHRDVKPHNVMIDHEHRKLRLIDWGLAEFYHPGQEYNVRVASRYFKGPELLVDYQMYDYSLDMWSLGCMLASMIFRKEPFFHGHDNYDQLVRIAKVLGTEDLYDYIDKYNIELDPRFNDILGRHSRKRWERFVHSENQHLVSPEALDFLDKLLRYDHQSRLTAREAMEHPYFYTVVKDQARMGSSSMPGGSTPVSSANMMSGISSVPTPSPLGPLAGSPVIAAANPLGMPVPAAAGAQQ
Compound,inhibition [1] [%],inhibition [2] [%],inhibition [3] [%],inhibition [4] [%],inhibition [5] [%],inhibition [6] [%],inhibition [7] [%],inhibition [8] [%],inhibition [9] [%],inhibition [10] [%],inhibition [11] [%],inhibition [12] [%],inhibition [13] [%],inhibition [14] [%],inhibition [15] [%],inhibition [16] [%],inhibition [17] [%],inhibition [18] [%],inhibition [19] [%],inhibition [20] [%]
CCc1nccc2c1nc(-c1nonc1N)n2CC,3.91,-2.2,-4.41,-0.95,1.38,1.47,4.23,-3.69,1.82,0,-1.61,1.28,1.35,0.7,-1.05,2.04,-4.71,0.02,-1.22,0.57
Cc1ccc(C(=O)NC(C)C)cc1-c1ccc(C(=O)NCC2CC2)cc1,-1.93,1.33,30.8,-2.38,-1.61,-1.08,-1.45,-3.91,-3.13,-0.6,-2.98,-1.05,1.77,7.28,0.22,2.97,-1.81,-0.39,-1.83,-5.06
NS(=O)(=O)c1ccc(N/N=C2\C(=O)Nc3ccc(-c4cnco4)cc32)cc1,5.43,-1.9,-0.75,1.34,-0.11,0.72,-0.54,1.44,2.18,-0.25,1.01,1.12,-1.25,5.69,15.2,1.42,35.1,2.62,10.4,5.68
Fc1ccc(-c2nc3n(c2-c2ccncc2)CCS3)cc1,3.41,-1.99,-4.38,3.77,4.45,3.17,4.9,-3.93,0.29,-3.68,-0.03,-0.14,-0.18,0.53,-1.41,5.66,4.06,6.22,4.63,5.03
COc1cc2ncn(-c3cc(OCCc4ccccc4)c(C(N)=O)s3)c2cc1OC,1.89,-2.73,-4.19,2.08,3.83,2.55,5.55,-0.92,3.17,-0.54,-2.62,-3.06,0.29,1.36,-0.04,6.65,1.12,3.03,0.18,2.79
FC(F)(F)c1cccc(Nc2nccc(-c3cnn4nc(-c5ccccc5)ccc34)n2)c1,1.51,-2.07,-0.92,2.52,8.98,-0.34,8.75,-0.22,-1.63,1.87,-2.23,-1.01,-0.56,7.97,4.42,1.94,7.04,3.55,3.27,3.76
NS(=O)(=O)c1ccc(Nc2cc(-c3ccc(O)c(F)c3)n[nH]2)cc1,-2.2,1.32,1.27,-2.99,2.09,-0.68,2.48,7.96,9.37,3.64,-3.17,0,0.11,5.31,29.6,-1.61,3.48,-0.76,0.06,-4.53
